Results filed as inconclusive are left out. Calls of active or inactive are those of the source. The calls were made as follows, unless noted: active = hit-call score of the fitted dose curve at least 0.9, where 1 is the maximum; inactive = score below 0.9.

Test [1] in a line: BSK_3C_Proliferation: Cell Proliferation Assessment in the BioMAP Diversity Plus: 3C Assay (AID 2283006).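 As to AC50: potency may reflect either rise or fall in cell number versus DMSO.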 Conditions: primary human endothelial cells (HUVEC). In a few lines: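 HUVEC, sub-confluent; 48 h chemical exposure; 10% TCA fix, 0.1% SRB stain, A560 total protein. Gain or loss of signal fitted both directions vs DMSO control.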
A short description of test [2]: BSK_3C_Vis: BioMAP Diversity Plus: 3C Assay for Morphology Visualization (AID 2283025).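 Also: fitted both ways so gain or loss versus DMSO counts.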 Conditions: primary human endothelial cells (HUVEC). In a few lines: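 HUVEC, 3C system; light microscopy of morphology at 24 h post-dose. Bidirectional fit vs DMSO baseline. Secondary readout, background-control function.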
Read-out in test [3]: Transforming growth factor beta 1 (TGFb1), TGFB1 (gene 7040)
Put plainly: BSK_BE3C_TGFb1: BioMAP Diversity Plus: BE3C Assay for Transforming growth factor beta 1 (TGFb1) Biomarker Activity (AID 2283036;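 also: TGF-b1 protein level measured by ELISA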). Conditions: primary human bronchial epithelial cells; actives raise or lower the signal. In a few lines: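 Read-out: ELISA for TGF-b1 in primary human bronchial epithelial cultures, 24 h post-dose. Bidirectional curve fitting vs DMSO control; gain or loss of signal both scored.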

Test [4] can be described thus: BSK_CASM3C_SRB: Viability Assessment in the BioMAP Diversity Plus: CASM3C Assay (AID 2283050). As to conditions: primary human coronary artery smooth muscle cells.
Read-out in test [5]: Transforming growth factor beta 1 (TGFb1), TGFB1 (gene 7040)
As to the kind of experiment: BSK_KF3CT_TGFb1: BioMAP Diversity Plus: KF3CT Assay for Transforming growth factor beta 1 (TGFb1) Biomarker Activity (AID 2283072). As to conditions: primary human keratinocytes with fibroblasts; actives raise or lower the signal. In a few lines: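 Read-out: ELISA for TGF-b1 in keratinocyte/foreskin fibroblast human skin co-culture, 24 h after dosing; bidirectional curve fit vs DMSO baseline; gain or loss of signal scored.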

Read-out in test [6]: CD40, CD40 (gene 958)
Put plainly: BSK_LPS_CD40: BioMAP Diversity Plus: LPS Assay for CD40 Biomarker Activity (AID 2283076). Conditions: primary human HUVEC with PBMC; actives raise or lower the signal. In a few lines:
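HUVEC plus PBMC co-culture stimulated with LPS; CD40 quantified by ELISA 24 h after compound dosing. Fitting was bidirectional relative to DMSO. SRB staining of parallel cultures flagged overt cytotoxicity.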

Read-out in test [7]: Tumor necrosis factor (Homo sapiens) (UniProt P01375)
Put plainly: BSK_LPS_TNFa: BioMAP Diversity Plus: LPS Assay for Tumour Necrosis Factor alpha (TNFa) Biomarker Activity (AID 2283085). As to conditions: primary human HUVEC with PBMC; actives raise or lower the signal. In a few lines:
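HUVEC/PBMC co-culture, LPS-stimulated; 24 h post-dose; TNFa by ELISA; gain or loss of signal fitted bidirectionally vs DMSO baseline.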

Read-out in test [8]: Vascular cell adhesion molecule 1 (VCAM1), VCAM1 (gene 7412)
As to the kind of experiment: BSK_LPS_VCAM1: BioMAP Diversity Plus: LPS Assay for Vascular cell adhesion molecule 1 (VCAM1) Biomarker Activity (AID 2283086). As to conditions: primary human HUVEC with PBMC; actives raise or lower the signal. In a few lines: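 ELISA read-out of VCAM-1 at 24 h post-dosing in an LPS-driven HUVEC/PBMC primary human co-culture; gain or loss of signal fitted bidirectionally against DMSO baseline. Cytotoxicity tracked in parallel cultures by SRB total-protein staining.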

Read-out in test [9]: CD38, CD38 (gene 952)
As to the kind of experiment: BSK_SAg_CD38: BioMAP Diversity Plus: SAg Assay for CD38 Biomarker Activity (AID 2283087). Conditions: primary human HUVEC with PBMC; actives raise or lower the signal. In a few lines:
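Measures CD38 on a human endothelial/PBMC co-culture driven by SEB and TSST-1, 24 h after compound exposure, using ELISA with fluorescence detection; DMSO defines baseline for bidirectional curve fitting.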

Read-out in test [10]: CD40, CD40 (gene 958)
As to the kind of experiment: BSK_SAg_CD40: BioMAP Diversity Plus: SAg Assay for CD40 Biomarker Activity (AID 2283088). Conditions: primary human HUVEC with PBMC; actives raise or lower the signal. In a few lines:
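HUVEC plus PBMC co-culture, superantigen-activated, with CD40 read by ELISA 24 h after dosing. Curves fitted in both directions against DMSO. Overt cytotoxicity checked by parallel SRB total-protein staining.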

Read-out in test [11]: CD69, CD69 (gene 969)
Put plainly: BSK_SAg_CD69: BioMAP Diversity Plus: SAg Assay for CD69 Biomarker Activity (AID 2283089).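 As to AC50: cell surface CD69 protein quantified by ELISA with fluorescence detection.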 As to conditions: primary human HUVEC with PBMC; actives raise or lower the signal. In a few lines: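 Values derive from bidirectional fitting relative to DMSO vehicle. Cells: umbilical vein endothelium plus peripheral blood mononuclear cells, treated 24 h before fluorescent ELISA for CD69.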

Read-out in test [12]: Monocyte Chemoattractant Protein-1 (MCP1), CCL2 (gene 6347)
Put plainly: BSK_SAg_MCP1: BioMAP Diversity Plus: SAg Assay for Monocyte Chemoattractant Protein-1 (MCP1) Biomarker Activity (AID 2283090). As to conditions: primary human HUVEC with PBMC; actives raise or lower the signal. In a few lines:
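Values derive from bidirectional fitting of ELISA-measured MCP1 against DMSO controls. Readings were taken 24 h after dosing human vascular endothelial cells co-cultured with peripheral blood mononuclear cells under superantigen stimulation.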

The nature of test [13]: BSK_SAg_Proliferation: Cell Proliferation Assessment in the BioMAP Diversity Plus: SAg Assay (AID 2283095).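 Also: relative cell number as total protein by SRB absorbance in sub-confluent culture.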 As to conditions: primary human HUVEC with PBMC. In a few lines:
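HUVEC/PBMC co-culture, 96-well. TCA-fixed (10%), 0.1% SRB stain, A560 at 96 h. Protein content used as viability readout; bidirectional fitting vs DMSO control.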

Test [14] can be described thus: BSK_SAg_SRB: Viability Assessment in the BioMAP Diversity Plus: SAg Assay (AID 2283096).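 Also: cells read one day after compound addition; hits may be either gain or loss of signal compared with DMSO.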 Conditions: primary human HUVEC with PBMC. In a few lines: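 This overt-cytotoxicity endpoint quantifies protein in human endothelial/PBMC co-cultures at 24 h using SRB absorbance (560 nm) after trichloroacetic acid fixation. Values reflect signal change from the DMSO negative control, fitted bidirectionally.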

Read-out in test [15]: Secreted IgG (sIgG), gene 3500
As to the kind of experiment: BSK_BT_sIgG: BioMAP Diversity Plus: BT Assay for Secreted IgG (sIgG) Biomarker Activity (AID 2284226). Conditions: primary human B cells with PBMC. In a few lines: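 Human B cell/PBMC co-culture; compound exposure 24 h; sIgG by ELISA; gain-of-signal fit vs DMSO baseline.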

The nature of test [16]: BSK_BT_Bcell_Proliferation: Viability Assessment in the BioMAP Diversity Plus: BT Assay for B cell Proliferation (AID 2284227). As to conditions: primary human B cells with PBMC. In a few lines:
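Using a human primary B cell–PBMC co-culture, the assay measures total protein by sulforhodamine B absorbance as a gauge of proliferation after 72 h. Analysis followed the positive fitting direction with DMSO as baseline.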

Read-out in test [17]: Interleukin 6 (IL6), IL6 (gene 3569)
As to the kind of experiment: BSK_BT_xIL6: BioMAP Diversity Plus: BT Assay for Interleukin 6 (IL6) Biomarker Activity (AID 2284228). Conditions: primary human B cells with PBMC. In a few lines: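 Human B cell/PBMC co-culture; secreted IL-6 quantified by Luminex xMAP 24 h after chemical dosing, fitted relative to DMSO. Parallel PBMC viability by Alamar Blue after 1 h pretreatment, 20 ng/mL SEB and TSST-1, 90 h incubation.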

Read-out in test [18]: Interleukin 17A (IL17A), IL17A (gene 3605)
As to the kind of experiment: BSK_BT_xIL17A: BioMAP Diversity Plus: BT Assay for Interleukin 17A (IL17A) Biomarker Activity (AID 2284229). As to conditions: primary human B cells with PBMC. In a few lines:
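Co-culture of human B cells and PBMC, dosed for 24 h in 96-well format. Secreted IL-17A measured with Luminex xMAP; gain-direction fitting against DMSO as baseline.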

Read-out in test [19]: Vascular cell adhesion molecule 1 (VCAM1), VCAM1 (gene 7412)
Put plainly: BSK_MyoF_VCAM1: BioMAP Diversity Plus: MyoF Assay for Vascular cell adhesion molecule 1 (VCAM1) Biomarker Activity (AID 2284231). Conditions: primary human lung fibroblasts. In a few lines:
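Primary human lung fibroblasts (BioMAP MyoF system) dosed with chemical, VCAM-1 measured by ELISA 24 hours later. Fitted in the positive direction against DMSO; parallel SRB staining assessed cytotoxicity.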

Test [20] addresses human Retinoic Acid Receptor beta (RARb), RARB (gene 5915) (UniProt P10826). As to the kind of experiment: ATG_RARb_TRANS: Attagene TRANS-FACTORIAL HepG2 Assay for human Retinoic Acid Receptor beta (AID 2283004; active = hit-call score of the fitted dose curve at least 0.9, where 1 is the maximum). In a few lines:
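HepG2 cells were transiently transfected with GAL4-UAS reporter units that report activity of exogenous chimeric NR-Gal4 proteins, then exposed to compound for 24 h. Reporter mRNA was quantified by RT-PCR with capillary electrophoresis fluorescence, as gain of signal over DMSO.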

Tumor necrosis factor (Homo sapiens), sequence (P01375 whole entry, looked up): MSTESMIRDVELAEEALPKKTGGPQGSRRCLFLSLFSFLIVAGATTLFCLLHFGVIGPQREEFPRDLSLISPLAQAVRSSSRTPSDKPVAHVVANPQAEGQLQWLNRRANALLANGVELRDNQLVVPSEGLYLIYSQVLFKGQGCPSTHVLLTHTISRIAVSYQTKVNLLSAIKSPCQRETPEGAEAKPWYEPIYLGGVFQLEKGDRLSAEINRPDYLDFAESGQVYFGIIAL
human Retinoic Acid Receptor beta (RARb), RARB (gene 5915), sequence (P10826 whole entry, looked up, the tested form may be a part): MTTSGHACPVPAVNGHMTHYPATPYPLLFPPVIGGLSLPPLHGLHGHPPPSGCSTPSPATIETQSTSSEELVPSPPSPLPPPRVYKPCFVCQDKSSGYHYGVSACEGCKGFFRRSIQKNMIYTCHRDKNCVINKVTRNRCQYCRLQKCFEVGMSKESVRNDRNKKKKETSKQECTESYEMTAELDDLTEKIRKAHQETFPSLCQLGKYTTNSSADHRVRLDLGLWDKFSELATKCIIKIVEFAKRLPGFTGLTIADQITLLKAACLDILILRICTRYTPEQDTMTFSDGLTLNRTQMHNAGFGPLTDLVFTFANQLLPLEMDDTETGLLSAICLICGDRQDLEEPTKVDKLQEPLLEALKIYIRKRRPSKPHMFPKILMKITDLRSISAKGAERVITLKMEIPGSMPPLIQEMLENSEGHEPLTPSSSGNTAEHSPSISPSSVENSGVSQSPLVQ

For the molecule `CN(C)CCC(c1ccc(Cl)cc1)c1ccccn1` (configuration not stated), the outcome in test [1], in test [2], in test [3], in test [4], in [5] and in [6] was inactive. For the same molecule, the outcome in test [7], in [8], in test [9], in [10], in test [11] and in test [12] was inactive. The outcome in test [13], in test [14], in [15], in test [16], in test [17] and in [18] was inactive. Also, in test [19], the result was inactive.

Turning to `CCCOCCC`, the result in [20] was inactive.

Consider `O=C(Oc1ccccc1)c1ccccc1`, for which the call in test [20] was inactive.

Consider `CN1CCCC1`, for which, in test [20], the molecule was called inactive.

Consider `CC=CC(=O)O`, for which, in test [20], the result was inactive.

As to `C/C=C(\C)C(=O)OCC/C=C\CC`, the call in [20] was inactive.

As usually defined, the AC50 is the concentration at which the activity in the assay is half-maximal. Turning to `CCCCCCCCCCCCCCCCCC[N+](C)(C)C`, the AC50 is 15.7 µM (active) in test [20]; 1.36 µM (active) in test [1]; 1.34 µM (active) in test [2]; 5.94 µM (active) in test [4]; 2.15 µM (active) in [5]; 6.84 µM (active) in test [6]. The AC50 was 7.96 µM (active) in test [8]; 5 µM (active) in test [9]; 5 µM (active) in [10]; 7.15 µM (active) in test [11]; 6.02 µM (active) in test [12]; 0.995 µM (active) in test [13]. For the same molecule, the AC50 in test [14] is 3.82 µM (active); in test [15], 0.706 µM (active); in test [16] it was 2.66 µM (active); in test [17] it was 5 µM (active); in test [18], 1.36 µM (active); in test [19], 3.33 µM (active). Moreover, the outcome in test [3] and in test [7] was inactive.

For `COC(=O)/C=C\C(=O)OC`, the result in [1], in test [2], in test [3], in test [4], in test [5] and in test [6] was inactive. Also, the outcome in test [7], in test [9], in test [10], in test [11], in test [12] and in test [13] was inactive. In addition, the result in test [14], in [16], in test [18] and in test [19] was inactive. In addition, the AC50 was 8.6 µM (active) in [8], 20 µM (active) in [15] and 14.5 µM (active) in test [17].

On to `CC(C)CC(=O)CC(C)CC(C)C` (configuration not stated), for which the AC50 was 36.6 µM (active) in test [1], 37.8 µM (active) in test [2] and 31.6 µM (active) in [4]. Also, the result in [3], in test [5], in test [6], in [7], in [8] and in test [9] was inactive. For the same molecule, the outcome in [10], in test [11], in [12], in test [13], in test [14] and in test [15] was inactive. Further, the result in test [16], in [17], in test [18] and in [19] was inactive.

(Values after PubChem BioAssay (EPA / NIEHS).)
